Measured values reported in PubChem BioAssay (NCI).
This is part of a sample that, as a whole, favours compounds with a hit. Of some 83,000 tested, about 20% had one in any assay.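 Interpretation: 100, growth as untreated; towards 0, rising growth inhibition; 0, no net growth; 0 to -100, cell death. Compounds scoring below 10 were considered active.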 Unmarked numbers belong to inactive results. Calls of active or inactive are those of the source.

Columns and labels:
Assay in all cases: NCI-60 one-dose screen, 48 h (100 = growth as untreated, 0 = no growth, -100 = all killed)
Conditions in all cases: 10 µM unless noted
[1] = test system: SR leukemia
[2] = test system: RPMI-8226 leukemia
[3] = test system: OVCAR-8 ovarian
[4] = test system: OVCAR-5 ovarian
[5] = test system: OVCAR-4 ovarian
[6] = test system: SK-OV-3 ovarian
[7] = test system: IGROV1 ovarian
[8] = test system: OVCAR-3 ovarian
[9] = test system: HS 578T breast
[10] = test system: NCI/ADR-RES ovarian

Row | Structure (SMILES) | growth [1] | growth [2] | growth [3] | growth [4] [%] | growth [5] | growth [6] [%] | growth [7] | growth [8] | growth [9] | growth [10]
1 | CC(=O)/C(=C\c1c(-c2ccccc2)[nH]c2ccccc12)S(C)(=O)=O | -25.2% (active) | -32.2% (active) | 40.9% | 78.3 | -29.6% (active) | 35.9 | 54.1% | -54.6% (active) | 3.31% (active) | -19.5% (active)
2 | NC(=O)c1ccc(-c2c3ccccc3cc3c2ccc2ccccc23)cc1 | 15.9% | 49.7% | 77.4% | 74.7 | 80% | 69.5 | 42.6% | 3.85% (active) | -12.4% (active) | 16.6%
3 | O=C(O)CCCN1C(=O)/C(=C/c2cn(-c3ccccc3)nc2-c2ccc([N+](=O)[O-])cc2)SC1=S | 33.3% | 46.8% | 44.4% | 94.3 | 64% | 59.1 | 58.3% | 61.6% | 63.6% | 43.5%
4 | NS(=O)(=O)c1ccc(N=Nc2c(O)n(Cc3ccccc3)c3ccc(Cl)cc23)cc1 | 60.2% | 90.7% | 65.1% | 86.8 | 28.7% | 74.3 | 84% | 89.4% | 44.8% | 82.5%
5 | O=C(Nn1c2c(sc1=NC1CC1)C(=O)c1ccccc1C2=O)c1cc2ccc1CCc1ccc(cc1)CC2 | 29.4% | 19.5% | 3.79% (active) | 111 | 40.5% | 59.1 | 34.6% | 1.11% (active) | 46.2% | 17.8%
6 | Cc1cc(N2CCN(CC(=O)Nc3ccc4c(ccn4C)c3)CC2)nc(N2CCCCCC2)n1 | 122% | 76.1% | 83.3% | 100 | 92.2% | 84.4 | 83.5% | 82.6% | 96.8% | 91.5%
7 | NC(=O)CSc1oc(-c2ccccc2)nc1S(=O)(=O)c1ccc(Br)cc1 | 79.3% | 81.1% | 49.4% | 109 | 45.4% | 88.3 | 93% | 62.5% | 56.1% | 86.4%
8 | Clc1cccc(Nc2ncnc3ccc(-c4cnc5[nH]ccc5c4)cc23)c1 | 60% | 60% | 68.2% | 78.7 | 85% | 71.1 | 25.1% | 64.6% | 81.4% | 77%
9 | COc1ccc(-c2nc3cc(C(=O)NCc4ccccc4)ccc3n2C2CCCCC2)cc1 | 43.8% | 69.2% | 93% | 84.9 | 80.4% | 102 | 105% | 85.8% | 76.3% | 88.5%
10 | Clc1ccc2c(NC3CCC(N4CCOCC4)CC3)ccnc2c1 (stereo not given) | 55.2% | 58.2% | 69.1% | 105 | 56.7% | 81.5 | 131% | 92.7% | 83.8% | 77.2%
11 | CC(=O)N1N=C(c2ccc(C(F)(F)F)c(F)c2)CC1c1[nH]c(C)c(C(=O)NCC(F)(F)F)c1C (stereo not given) | 86.9% | 90.7% | 41.9% | 79.3 | 13.6% | 75.2 | 69.5% | 68.3% | 31.8% | 78.5%
12 | N#Cc1nc(-c2ccccc2)oc1S(=O)(=O)N1CCN(c2ccccc2)CC1 | 14.7% | 63.4% | 81.3% | 112 | 99.5% | 105 | 78.9% | 111% | 102% | 97.5%
13 | CCc1ncnc2c1ccn2C(C)c1ccc(OC)c(F)c1 (stereo not given) | 16.5% | 37.2% | 49.2% | 88.1 | 54.9% | 53.6 | 54.9% | 34.8% | 69.2% | 44.6%
14 | O=S(=O)(NCCNc1nccc(-c2c(-c3ccc(F)c(O)c3)nc3sccn23)n1)c1ccc(O)cc1 | 38.4% | 17.9% | 32.8% | 104 | 34.1% | 53.7 | 36.1% | 57.4% | 64.1% | 39.6%
15 | Cc1cc(=O)n(C(=O)Nc2ccccc2Cl)c2cc(O)ccc12 | 112% | 97.8% | 95.5% | 102 | 107% | 95 | 104% | 106% | 98.7% | 99.9%
16 | N#Cc1nc(-c2ccc(F)cc2)oc1S(=O)(=O)N1CCOCC1 | -5.89% (active) | 41.2% | 63.1% | 101 | 60.9% | 99.4 | 78.3% | -88.4% (active) | 123% | 91.1%
17 | COC(=O)c1c2c(c(C)[n+]([O-])c1C)C(=O)C(NCc1cccc(OC)c1)=CC2=O | 17.6% | 33.1% | -4.96% (active) | 67.6 | -28.6% (active) | 89.6 | 12.3% | -12.1% (active) | 82.7% | 8.5% (active)
18 | c1ccc(Cn2cc3c(c2)-c2oncc2CC3)cc1 | 39.3% | 8.25% (active) | 36.4% | 25.1 | 64.1% | 13.5 | 34.9% | -23.8% (active) | 1.9% (active) | 0.523% (active)
19 | CS(=O)(=O)Nc1cc(-c2ccc3ncnc(Nc4ccc5c(cnn5Cc5ccc(F)cc5)c4)c3c2)cnc1Cl | 34% | 9.43% (active) | 67.9% | 44.7 | 71% | 47.5 | -15.7% (active) | 9.71% (active) | -9.56% (active) | 90%
20 | COc1ccc(-c2ccc(-c3ccc(C(=N)N)cc3)s2)cc1Cl | -7.28% (active) | -34.4% (active) | -18.2% (active) | 14.2 | -42% (active) | 93 | -87.5% (active) | -88% (active) | 44.9% | 78%
21 | CC(O)(c1ccccc1)C(c1ccccc1)C1CCCCN1 (stereo not given) | 101% | 102% | 101% | 113 | 97.9% | 113 | 80.5% | 105% | 107% | 105%
22 | COc1ccc(/C=C(\C#N)n2nnc3ccc(Cl)cc32)cc1 | 29.9% | 67.8% | 48.8% | 92 | 71.6% | 108 | 59.5% | -18.4% (active) | 74.4% | 39.3%
23 | O=C(COc1ccc(-c2nc3cc(Cl)c(Cl)cc3[nH]2)cc1)N=Nc1c(O)[nH]c2ccc(Cl)cc12 | 31.1% | 56% | 37% | 95.6 | 64.2% | 84.5 | 79.9% | 75.1% | 67.5% | 95.8%
24 | CC(=O)c1c(C)nc(SCC(=O)Nc2cccc(O)c2)n1-c1ccc(Cl)cc1 | 103% | 97% | 99.8% | 104 | 89.1% | 104 | 99% | 103% | 82.1% | 98.9%
25 | O=C(NCCCl)Nc1ncccc1OCc1ccccc1 | 78% | 99.4% | 104% | 90.9 | 96.8% | 114 | 95.8% | 107% | 110% | 106%
26 | Nc1ncnc2c1N=C(c1ccc(Br)cc1)CC(c1cccc(Nc3ccnc4cc(C(F)(F)F)ccc34)c1)N2 (stereo not given) | 22.1% | 12.7% | 69.9% | 88.7 | 76.8% | 45.7 | 65.7% | 83.9% | 65% | 66.9%
27 | CCOC(=O)c1nn(-c2ccc(S(N)(=O)=O)cc2)c2nc(C)cc(=O)n12 | 104% | 103% | 105% | 117 | 102% | 105 | 98.7% | 110% | 103% | 103%
